A selection: hits, their analogues and other compounds. The true share with any hit is near 8%.
MARV entry inh: blocks Marburg virus binding or cell entry | 18,000 compounds, 6.5% hits | AID 720532 | Potency, µM (top dose mostly 49.2 µM), inactives show at the highest dose activity change, negative = inhibition, actives largely listed as inhibitors | Marburg virus pseudotype entry/binding inhibition, cell-based
Lassa entry: inhibitors of Lassa virus binding or entry into cells. Lassa virus pseudotyped entry inhibition, cell-based qHTS. Potency, µM (doses to about 49.2 µM), without a hit: at the highest dose activity change, negative = inhibition, hits mostly inhibitors. 18,000 compounds, 4.1% hits
An asterisk follows results filed as active; ? = inconclusive; / = no result shown; ! = not confirmed by another sample; [ ] = remark or other dose. Calls come from the whole dose curve; tested in HEK293 cells. % is set by controls: 0 for no effect and ±100 for the full control effect; potency is the fitted concentration of half-maximal effect.

SMILES	MARV entry inh	Lassa entry
CC(C)C[C@H]1COc2c(Cl)cccc2S(=O)(=O)N1Cc1cccc(F)c1	-23.9%	3.7%
O=C1CCCC2=C1[C@H]1O[C@](c3ccsc3)(Cc3c1ccc1ccccc31)O2	-13.7%[8.59 µM]	1.8%[8.59 µM]
C[C@@H](ON=C1[C@H]2CCn3c(=O)n(-c4ccccc4)c(=O)n3[C@@H]2[C@H](O)[C@@H]2O[C@H]12)c1cn([C@H](CO)Cc2ccccc2)nn1	-23.2%[8.59 µM]	/
CCN(CC)CC1CCN(c2ncc3ncnc(Nc4ccc(F)c(Cl)c4)c3n2)CC1	3.55µM*	?
CN(CCc1ccc(Cl)c(Cl)c1)[C@H]1CCCC[C@H]1N1CCCC1	6.31µM*	17.8µM*
CCOC(=O)NN=C1C[C@@H](O)[C@@H](O)[C@@H]2[C@H]3C(=O)N(c4cccc(Oc5ccccc5)c4)C(=O)[C@@H]3CC[C@@H]12	36.5%[8.59 µM]	-10.0%[8.59 µM]
CCOC(=O)[C@]12C[C@@H]3CCN(C(=O)N(C(C)=O)[C@@H]1c1ccccc1)[C@@H]32	-9.4%[8.59 µM]	-0.7%[8.59 µM]
COC1=C2C[C@@H](C)C[C@H](OC)[C@H](O)[C@@H](C)/C=C(\C)[C@H](OC(N)=O)[C@@H](OC)/C=C\C=C(/C)C(=O)NC(=CC1=O)C2=O	15.8µM*	17.8µM*
COC1=C(C(=O)c2ccccc2)C(=O)[C@@]2(CC=C(C)C)C[C@H](C(=O)OCC(F)(F)F)C(C)(C)[C@@]1(CC=C(C)C)C2=O	32.8%[8.59 µM]	2.0%[8.59 µM]
O=S1(=O)c2cccc(Cl)c2OC[C@H](c2ccccc2)N1Cc1cccc(F)c1	-49.5%	/
COc1cc2c(c(OC)c1OC)C(c1ccc3c(c1)OCO3)CC(=O)O2 (centres undefined)	53.5%	-4.2%
c1ccc2c(N3CCNCC3)nc(-c3ccc4c(c3)OCO4)nc2c1	10µM*	-8.7%
c1ccc2sc(C3(N4CCCC4)CCCCC3)cc2c1	6.31µM*	0.6%
COC(=O)C1=C(C(=O)OC)[C@@H]2Nc3ccccc3[C@@]23C[C@@H](C(=O)OC)N(C(=O)Nc2ccccc2F)C3=N1	-9.2%[8.59 µM]	-13.9%[8.59 µM]
CN1CCN(C2Cc3ccccc3Sc3ccc(S)cc32)CC1 (centres undefined)	12.6µM*	?
COCOc1c2c(c(OCOC)c3c(OCOC)cccc13)C(=NNS(=O)(=O)c1ccc(C)cc1)C1=C2CCCC1	?	-22.2%[8.59 µM]
Oc1ccc2c3c1O[C@H]1c4oc5ccccc5c4C[C@]4(O)[C@H](C2)N(CC2CC2)CC[C@@]314	28.2µM*	28.2µM*
COc1cccc(C(=O)NCc2nc(-c3cccc(NC(=O)c4ccoc4C)c3)oc2C)c1OC	?	17.8µM*
NC(=O)c1cccc(Nc2nccc(Nc3cccc4[nH]ncc34)n2)c1	?	-16.0%
Oc1ccc2c3c1O[C@H]1c4[nH]c5c(c4C[C@@]4(O)[C@@H](C2)N(CC2CC2)CC[C@]314)C[C@]1(O)[C@H]2Cc3ccc(O)c4c3[C@@]1(CCN2CC1CC1)[C@@H]5O4	2.6%	-10.2%
CCc1cccc(N(C)C(N)=Nc2cccc3ccccc23)c1	28.2µM*	?
CNc1ccc2oc(C[C@@H]3OC4(CC[C@@H]3C)O[C@H]([C@@H](C)C(=O)c3ccc[nH]3)[C@H](C)C[C@H]4C)nc2c1C(=O)O (some centres undefined)	2.82µM*	2.82µM*
COc1ccc([C@]23Cc4cc(OC)c(OC)cc4[C@H](O2)C2=C(CC(C)(C)CC2=O)O3)cc1	20.0%[8.59 µM]	-6.5%[8.59 µM]
COc1ccccc1CNCCCCCCNCCCCCCCCNCCCCCCNCc1ccccc1OC	7.94µM*	?
C=C(CO[C@@H]1C=C[C@@H](c2ccccc2)O[C@@H]1COC)c1ccccc1	-4.3%[8.59 µM]	8.6%[8.59 µM]
SMILES	MARV entry inh	Lassa entry
CN=C1C=CC(=C(c2ccc(N(C)C)cc2)c2ccc(N(C)C)cc2)C=C1	2.82µM*	3.55µM*
CC1(C)O[C@@H](C(O)(c2cc(C(F)(F)F)cc(C(F)(F)F)c2)c2cc(C(F)(F)F)cc(C(F)(F)F)c2)[C@H](C(O)(c2cc(C(F)(F)F)cc(C(F)(F)F)c2)c2cc(C(F)(F)F)cc(C(F)(F)F)c2)O1	-9.5%[8.59 µM]	-2.5%[8.59 µM]
CC1=C[C@@H](C)O[C@@]2(C1)C(=O)Nc1cccc(Br)c12	0.6%[8.59 µM]	-37.4%[8.59 µM]
COc1cc2c(cc1O)CCN[C@]21CS[C@@H]2c3c(OC(C)=O)c(C)c4c(c3[C@H](COC1=O)N1[C@@H]2[C@H]2c3c(cc(C)c(OC)c3O)C[C@@H]([C@@H]1O)N2C)OCO4	?	39.8µM*!
O=C(O)c1ccccc1Nc1ccc(CCc2ccc(Cl)c(Cl)c2)cc1	-27.5%	-23.1%
CO[C@H]1C[C@H](O[C@H]2[C@H](C)O[C@@H](O[C@@H]3/C(C)=C/C[C@@H]4C[C@@H](C[C@]5(C=C[C@H](C)[C@@H](C6CCCCC6)O5)O4)OC(=O)[C@@H]4C=C(C)[C@@H](O)[C@H]5OC/C(=C\C=C\[C@@H]3C)[C@]54O)C[C@@H]2OC)O[C@@H](C)[C@@H]1O	8.91µM*	10µM*
CCC=C1C(=O)[C@]2(C(=O)c3ccccc3)C[C@H]3CCC(CCC)(C2=O)[C@@]13OC	?	-10.5%[8.59 µM]
Cc1cc2nc3ccc(=[N+](C)C)cc-3sc2cc1N	12.6µM*	22.4µM*
CC(CN1CCc2nnc(CNC(=O)c3cccc(F)c3)n2CC1)c1ccccc1 (centres undefined)	-8.9%	-0.3%
CCCCCCCCCCOCC(O)CN (centres undefined)	?	31.6µM*
CN(c1ccc(NC(=O)Nc2c(Cl)cccc2Cl)cc1)c1ccnc(Nc2cccc(CS(C)(=O)=O)c2)n1	-44.4%	-48.5%
COC(=O)CC=C[C@@H](C)[C@@H](C=NO[C@H](C)c1cn([C@@H]2COC[C@@H]2O)nn1)N[S+](=O)([O-])c1ccc(C)cc1	10.4%[8.59 µM]	3.8%[8.59 µM]
Cn1c(-c2nonc2N)nc2cnccc21	?	43.5%
C(=C\c1ccccc1)/CN1CCN(C(c2ccccc2)c2ccccc2)CC1	-11.1%[17.8 µM]	-25.4%[17.8 µM]
O=C(O)P(=O)(O)O	1.0%	-5.2%
CC(=O)OC[C@H]1O[C@@H](ON=C(C)CCC(=O)OC[C@H]2O[C@H](C#Cc3ccccc3)C=C[C@H]2Oc2ccc(C)cc2)[C@H](OC(C)=O)[C@@H](OC(C)=O)[C@H]1OC(C)=O	9.2%[8.59 µM]	-1.0%[8.59 µM]
O=c1[nH]cnc2c1ncn2[C@@H]1O[C@H](CO)[C@@H](O)[C@H]1O	9.6%	3.5%
CCN(CC)CCOc1ccc(/C(=C(\Cl)c2ccccc2)c2ccccc2)cc1	/	14.1µM*!
O=S(=O)(NCCc1ccc(F)cc1)c1ccccc1Br	17.0%	-11.5%
COC(=O)CC=C1c2ccccc2[C@@H](O)[C@@H]1C	52.2%[8.59 µM]	-16.8%[8.59 µM]
Cc1cc(Cl)cc2c(N=Nc3ccc(S(N)(=O)=O)cc3)c(O)[nH]c12	-23.8%	-23.8%
C=C[C@H]1C[C@H]2C=CCCOP(=O)(O2)O1	?	28.3%
C=CCOC(=O)N[C@@H](c1cccc(OC)c1)[C@@H](C)C=CCC(=O)O	6.7%[8.59 µM]	14.4%[8.59 µM]
COCCN1C(=O)NC(c2ccc(Br)cc2)C(C(C)=O)=C1C (centres undefined)	63.1%[8.59 µM]	2.2%[8.59 µM]
CCCCC/C=C\C/C=C\C/C=C\C/C=C\CCCC(=O)NCCO	8.6%	2.7%
CCOC(=O)C1=C(C)NC(C)=C(C(=O)OC)C1c1cccc(Cl)c1Cl (centres undefined)	-2.9%	-6.5%
CNCCCCc1cnc(C)c2[nH]c3ccccc3c12	11.2µM*	?
C=CC(C)(C)c1[nH]c2ccccc2c1C1=C(O)C(=O)C(c2c[nH]c3c(CC=C(C)C)cccc23)=C(O)C1=O	-7.2%	14.1µM*
CC1CCN(CCCC(=O)c2ccc(F)cc2)CC1	-18.9%	-2.6%
O=C(CCCN1CCN(c2ccccn2)CC1)c1ccc(F)cc1	9.2%	15.8%[17.8 µM]

Source: PubChem (National Center for Advancing Translational Sciences (NCATS))
